Unmarked numbers belong to inactive results. Records with an inconclusive call do not appear. Activity calls are given as the source filed them. Unless noted, calls follow the shape of the dose curve; as a rule, active = well fitted curve in the direction sought with a large enough effect; inconclusive = small, poorly fitted or top-dose-only effect, or another doubt; inactive = no such curve, though single readings can be large; an effect the other way counts as inactive or inconclusive.

The target in test [1] is Cytochrome P450 1A2 (Homo sapiens) (UniProt P05177). The test can be described thus: p450-cyp1a2 (AID 410; calls by dose curve; also: potency is read from the fitted curve at half-maximal effect). In a few lines:
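Inhibition was calculated relative to 57 uM furafylline (full inhibition). The reaction used human CYP1A2 at 20nM with Luciferin-ME at its Km, 100uM, driven by an NADPH-regenerating system for 60 min at room temperature.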

For test [2], the target named is Glucocorticoid receptor (Homo sapiens) (UniProt P04150). Description: GR-GFP Redistribution (AID 450;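 active = compounds whose dose series gives a full or clear partial fitted curve of increased nuclear translocation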; also: potency is read from the fitted curve at half-maximal effect). The settings on record: U2OS GR-GFP nuclear translocation, laser cytometry, 2 h.
Test [3] has the same target. Description: GR-EFC Redistribution (AID 451; calls by dose curve; also: potency is read from the fitted curve at half-maximal effect). The settings on record: CHO-K1 GR-EFC translocation, beta-gal luminescence, 2 h. In a few lines: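 Translocation of GR-ED fusion to nuclear EA restores b-gal, read by luminescence after 1 h room-temperature detection. Engineered CHO-K1 biosensor cells, 1,000/well, exposed 2 h at 37 C to titrations up to 46 uM final.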
Test [4] addresses Cytochrome P450 3A4 (Homo sapiens) (UniProt P08684). Description: qHTS Assay for Activators of Cytochrome P450 3A4 (AID 885). Also: nearly all actives have a fitted effect of over 65% in size. In a few lines:
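Steps: enzyme/substrate mix dispensed; compound added, 10 min RT; NADPH regeneration solution added, 60 min RT; luciferin detection buffer stops reaction; 20 min later luminescence measured.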
Background: Quantitative high-throughput screening tests each substance at several concentrations.

Test [5] has as its target Cytochrome P450 2D6 (Homo sapiens) (UniProt P10635). The test can be described thus: qHTS Assay for Inhibitors and Substrates of Cytochrome P450 2D6 (AID 891). Also: potency is read from the fitted curve at half-maximal effect; nearly all actives have a fitted effect of over 60% in size. The essentials: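 Human CYP2D6 (5 nM) with 30 uM Luciferin-ME EGE (at Km) in 100 mM KPO4, compound preincubated 10 min, then NADPH regeneration system for 60 min at room temperature. Luciferin read by luminescence; normalized to 1.43 uM quinidine.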

Test [6] deals with Cytochrome P450 2C19 (Homo sapiens) (UniProt P33261). The test can be described thus: qHTS Assay for Inhibitors and Substrates of Cytochrome P450 2C19 (AID 899). Also: potency is read from the fitted curve at half-maximal effect; nearly all actives have a fitted effect of over 60% in size. In a few lines: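 Luminescence readout of luciferin formed from 10uM Luciferin-H EGE (KM level) by 5 nM CYP2C19 in 50mM KPO4. 60 min NADPH-driven reaction at 37C after 10 min compound preincubation; data scaled to 57uM ketoconazole inhibition.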

Test [7] deals with Zika virus NS2B-NS3 protease. Description: Primary screen GU AMC qHTS for Zika virus inhibitors (AID 1347154). Also: nearly all actives have a fitted effect of over 70% in size. In a few lines:
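Fluorogenic AMC-substrate cleavage by noncovalent NS2B-NS3 protease complex (25 nM, pH 8.0 Tris buffer with Tween 20) followed for 15 minutes at room temperature (~20% conversion). Percent inhibition from ex340/em450 signal change, fitted by 4-parameter Hill equation.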

A short description of test [8]: Primary qHTS for small molecule stabilizers of the endoplasmic reticulum resident proteome: Secreted ER Calcium Modulated Protein (SERCaMP) assay (AID 1508630). In a few lines:
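GLuc-SERCaMP-expressing SH-SY5Y cells, pretreated 16 h with compound, are challenged with thapsigargin to empty ER calcium stores; after 4 h, coelenterazine is added directly to the medium and luminescence is imaged.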

Test [9] concerns the target Mitogen-activated protein kinase 10 (Mus musculus) (UniProt Q61831). The test can be described thus: JNK3 AlphaScreen Assay (AID 530; active = well fitted curve in either direction with a large enough effect, not every such curve was filed as active;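 also: kinase came from lysate of stimulated human HepG2 cells; signal reports phosphorylation of biotinylated GST-cJun 1-79 at Ser73 with 10 µM ATP; series mostly up to about 57 µM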). The essentials:
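Room-temperature AlphaScreen kinase assay; pre-activated HepG2 lysate as JNK3 source, biotin-GST-cJun(1-79) substrate, 10 uM ATP, compound 15 min preincubation.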
(In general: Bead proximity is the source of the signal in Alpha formats.)

The target in test [10] is 3',5'-cyclic-AMP phosphodiesterase 4B (Homo sapiens) (UniProt Q07343). Description: qHTS Assay for Inhibitors of PDE-IV (AID 607; active = well fitted activation curve with a large enough effect in the main read-out, with a control signal flat, not every such curve was filed as active). The essentials:
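The readout is membrane depolarisation from a cAMP-sensing CNG channel, detected with a potential dye at ex 535/em 590. Cells were HEK293-derived (endogenous PDE-IV) at 1000 cells/well, titrated up to 22.9 uM final.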

The target in test [11] is Cytochrome P450 2C9 (Homo sapiens) (UniProt P11712). The test can be described thus: qHTS Assay for Inhibitors and Substrates of Cytochrome P450 2C9 (AID 883). Also: potency is read from the fitted curve at half-maximal effect; nearly all actives have a fitted effect of over 60% in size. The essentials: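 Luminescent read-out of deoxyluciferin hydroxylation, normalized to 57uM sulphaphenazole (AC100). Reaction: 10nM enzyme, 100uM Luciferin-H (equal to KM), 25mM KPO4, 10 min compound preincubation, then 60 min with NADPH regeneration, both at 37C.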

In test [12] the target is Ubiquitin carboxyl-terminal hydrolase 1 (Homo sapiens) (UniProt O94782). The test can be described thus: Inhibitors of USP1/UAF1: Pilot qHTS (AID 504865).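 Also: rhodamine fluorescence freed from ubiquitin-rhodamine substrate followed over time; top concentration of the series differs between compounds; nearly all actives have a fitted effect of over 35% in size.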 The essentials: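 Deubiquitinase activity followed as kinetic rhodamine fluorescence release from 150 nM Ub-Rho. 1 nM USP1/UAF1 with compound, after 15 min room-temperature preincubation, in HEPES pH 7.8 buffer containing TCEP, EDTA, BSA and Tween-20.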

Test [13] addresses DNA dC->dU-editing enzyme APOBEC-3G (Homo sapiens) (UniProt Q9HC16). Description: qHTS for inhibitors of Vif-A3G interactions: Validation (AID 588379). The essentials: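 HeLa cells stably expressing Vif and A3G-eYFP, 700 cells/well, incubated overnight at 37 deg C, then exposed to compound overnight at 37 deg C. Inhibition of Vif-mediated degradation read as increased yellow fluorescence (Ex 488/Em 500-530) by laser-scanning cytometry.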

Test [14] concerns the target Cytochrome P450 3A4 (Homo sapiens) (UniProt P08684). The test can be described thus: qHTS Assay for Inhibitors and Substrates of Cytochrome P450 3A4 (AID 884). Also: nearly all actives have a fitted effect of over 50% in size. Also: potency is read from the fitted curve at half-maximal effect. In a few lines: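 20 nM human CYP3A4 with 25 uM Luciferin-PPXE (at KM) in 200 mM KPO4, preincubated 10 min with compound; NADPH regeneration started a 60 min RT reaction. Luciferin detected by luminescence, normalized to 57 uM ketoconazole as full inhibition.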

Chain of Cytochrome P450 3A4 (Homo sapiens) (P08684 whole entry, looked up): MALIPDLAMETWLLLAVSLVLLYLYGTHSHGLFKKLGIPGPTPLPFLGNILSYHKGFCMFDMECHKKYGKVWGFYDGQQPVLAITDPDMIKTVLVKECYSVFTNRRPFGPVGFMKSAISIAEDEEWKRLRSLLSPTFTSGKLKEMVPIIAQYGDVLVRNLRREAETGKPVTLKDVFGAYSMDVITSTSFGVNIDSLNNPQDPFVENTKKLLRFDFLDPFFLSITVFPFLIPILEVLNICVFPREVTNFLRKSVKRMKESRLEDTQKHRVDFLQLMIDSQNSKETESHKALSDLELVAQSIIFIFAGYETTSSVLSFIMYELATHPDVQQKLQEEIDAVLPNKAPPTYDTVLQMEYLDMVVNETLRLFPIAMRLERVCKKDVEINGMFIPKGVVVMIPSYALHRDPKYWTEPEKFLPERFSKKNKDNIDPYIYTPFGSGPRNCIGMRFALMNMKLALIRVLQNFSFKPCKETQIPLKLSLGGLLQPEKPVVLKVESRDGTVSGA
Chain of Ubiquitin carboxyl-terminal hydrolase 1 (Homo sapiens) (O94782 whole entry, looked up): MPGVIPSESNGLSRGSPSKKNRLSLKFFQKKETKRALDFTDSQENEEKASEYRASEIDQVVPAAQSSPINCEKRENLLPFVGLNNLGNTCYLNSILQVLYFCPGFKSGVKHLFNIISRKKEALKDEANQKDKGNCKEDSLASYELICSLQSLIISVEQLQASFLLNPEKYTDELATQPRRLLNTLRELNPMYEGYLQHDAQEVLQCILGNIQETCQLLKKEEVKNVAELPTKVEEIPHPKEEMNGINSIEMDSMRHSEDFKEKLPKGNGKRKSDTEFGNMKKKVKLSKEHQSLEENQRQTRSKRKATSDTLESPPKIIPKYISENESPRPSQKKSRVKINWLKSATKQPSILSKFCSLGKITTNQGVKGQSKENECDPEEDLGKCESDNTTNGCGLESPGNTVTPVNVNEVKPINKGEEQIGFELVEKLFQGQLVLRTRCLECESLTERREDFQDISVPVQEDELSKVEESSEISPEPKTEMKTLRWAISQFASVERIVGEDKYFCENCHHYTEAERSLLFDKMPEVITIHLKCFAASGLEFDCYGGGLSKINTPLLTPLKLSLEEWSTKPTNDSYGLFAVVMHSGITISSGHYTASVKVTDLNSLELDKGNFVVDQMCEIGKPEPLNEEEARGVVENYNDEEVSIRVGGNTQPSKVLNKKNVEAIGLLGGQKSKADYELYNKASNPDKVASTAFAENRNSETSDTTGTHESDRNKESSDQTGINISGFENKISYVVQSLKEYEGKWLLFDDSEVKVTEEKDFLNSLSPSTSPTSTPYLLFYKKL
Chain of Glucocorticoid receptor (Homo sapiens) (P04150 whole entry, looked up, the tested form may be a part): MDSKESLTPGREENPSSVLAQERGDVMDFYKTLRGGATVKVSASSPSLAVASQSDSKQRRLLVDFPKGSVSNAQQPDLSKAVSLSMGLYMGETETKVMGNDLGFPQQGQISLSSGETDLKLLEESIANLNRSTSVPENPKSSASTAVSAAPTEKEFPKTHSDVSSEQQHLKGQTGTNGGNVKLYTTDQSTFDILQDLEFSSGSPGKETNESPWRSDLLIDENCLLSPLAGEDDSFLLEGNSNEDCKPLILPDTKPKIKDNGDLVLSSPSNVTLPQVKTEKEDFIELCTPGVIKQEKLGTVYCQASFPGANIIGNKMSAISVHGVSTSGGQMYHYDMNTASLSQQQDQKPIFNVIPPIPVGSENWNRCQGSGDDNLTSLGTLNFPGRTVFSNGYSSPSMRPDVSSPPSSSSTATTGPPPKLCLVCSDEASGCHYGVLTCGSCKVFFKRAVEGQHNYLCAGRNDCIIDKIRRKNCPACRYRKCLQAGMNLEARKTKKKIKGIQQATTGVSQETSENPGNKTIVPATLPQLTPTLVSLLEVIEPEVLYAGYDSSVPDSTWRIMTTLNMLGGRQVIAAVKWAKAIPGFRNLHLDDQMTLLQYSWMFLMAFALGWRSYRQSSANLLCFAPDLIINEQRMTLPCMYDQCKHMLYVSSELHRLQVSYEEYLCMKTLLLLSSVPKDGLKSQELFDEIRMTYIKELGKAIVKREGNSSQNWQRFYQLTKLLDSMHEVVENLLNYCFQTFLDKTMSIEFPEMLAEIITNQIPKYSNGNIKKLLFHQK
Chain of Cytochrome P450 2C19 (Homo sapiens) (P33261 whole entry, looked up): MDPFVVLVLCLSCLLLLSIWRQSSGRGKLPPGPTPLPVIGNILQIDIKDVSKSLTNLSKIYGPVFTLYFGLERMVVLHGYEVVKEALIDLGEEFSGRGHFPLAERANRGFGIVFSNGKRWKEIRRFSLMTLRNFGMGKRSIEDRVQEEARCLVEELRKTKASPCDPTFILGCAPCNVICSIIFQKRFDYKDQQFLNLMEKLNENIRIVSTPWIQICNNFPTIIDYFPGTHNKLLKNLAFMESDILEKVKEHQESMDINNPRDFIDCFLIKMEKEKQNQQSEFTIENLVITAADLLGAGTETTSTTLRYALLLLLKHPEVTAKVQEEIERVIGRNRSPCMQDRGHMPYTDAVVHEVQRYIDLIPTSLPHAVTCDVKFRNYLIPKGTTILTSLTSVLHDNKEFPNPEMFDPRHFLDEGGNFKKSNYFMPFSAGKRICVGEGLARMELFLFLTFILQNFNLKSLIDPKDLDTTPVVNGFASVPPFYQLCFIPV
Chain of DNA dC->dU-editing enzyme APOBEC-3G (Homo sapiens) (Q9HC16 whole entry, looked up): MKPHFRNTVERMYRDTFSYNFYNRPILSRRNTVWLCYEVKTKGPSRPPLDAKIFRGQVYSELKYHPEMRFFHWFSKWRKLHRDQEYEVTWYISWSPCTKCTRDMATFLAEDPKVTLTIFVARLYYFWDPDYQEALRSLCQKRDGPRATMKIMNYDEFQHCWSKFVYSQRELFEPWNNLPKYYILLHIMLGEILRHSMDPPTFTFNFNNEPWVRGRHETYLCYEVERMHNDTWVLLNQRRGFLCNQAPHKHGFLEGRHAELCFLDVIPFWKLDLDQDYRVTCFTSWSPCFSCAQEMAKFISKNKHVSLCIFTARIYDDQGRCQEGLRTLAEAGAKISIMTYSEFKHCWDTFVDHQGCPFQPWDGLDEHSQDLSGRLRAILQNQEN
Chain of 3',5'-cyclic-AMP phosphodiesterase 4B (Homo sapiens) (Q07343 whole entry, looked up): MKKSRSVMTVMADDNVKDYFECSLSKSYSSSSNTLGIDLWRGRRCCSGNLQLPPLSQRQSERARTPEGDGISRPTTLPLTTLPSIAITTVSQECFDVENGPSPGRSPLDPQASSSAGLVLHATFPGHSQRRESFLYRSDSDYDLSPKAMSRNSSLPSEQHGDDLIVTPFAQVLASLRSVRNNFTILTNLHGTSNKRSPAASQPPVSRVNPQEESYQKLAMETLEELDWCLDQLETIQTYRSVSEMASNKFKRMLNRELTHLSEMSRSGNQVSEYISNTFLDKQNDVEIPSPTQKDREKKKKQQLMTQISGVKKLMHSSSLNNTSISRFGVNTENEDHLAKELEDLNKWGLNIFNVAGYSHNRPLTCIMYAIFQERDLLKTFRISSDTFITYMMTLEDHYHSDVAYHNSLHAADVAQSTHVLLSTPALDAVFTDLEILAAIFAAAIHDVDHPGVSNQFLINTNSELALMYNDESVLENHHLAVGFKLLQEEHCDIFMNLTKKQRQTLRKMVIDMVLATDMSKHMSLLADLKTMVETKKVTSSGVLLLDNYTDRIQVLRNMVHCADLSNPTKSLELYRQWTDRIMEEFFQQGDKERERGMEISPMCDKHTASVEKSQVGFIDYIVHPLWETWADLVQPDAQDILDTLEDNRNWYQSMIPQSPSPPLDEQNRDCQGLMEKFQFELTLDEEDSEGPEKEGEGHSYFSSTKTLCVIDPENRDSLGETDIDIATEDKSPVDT
Chain of Cytochrome P450 2C9 (Homo sapiens) (P11712 whole entry, looked up): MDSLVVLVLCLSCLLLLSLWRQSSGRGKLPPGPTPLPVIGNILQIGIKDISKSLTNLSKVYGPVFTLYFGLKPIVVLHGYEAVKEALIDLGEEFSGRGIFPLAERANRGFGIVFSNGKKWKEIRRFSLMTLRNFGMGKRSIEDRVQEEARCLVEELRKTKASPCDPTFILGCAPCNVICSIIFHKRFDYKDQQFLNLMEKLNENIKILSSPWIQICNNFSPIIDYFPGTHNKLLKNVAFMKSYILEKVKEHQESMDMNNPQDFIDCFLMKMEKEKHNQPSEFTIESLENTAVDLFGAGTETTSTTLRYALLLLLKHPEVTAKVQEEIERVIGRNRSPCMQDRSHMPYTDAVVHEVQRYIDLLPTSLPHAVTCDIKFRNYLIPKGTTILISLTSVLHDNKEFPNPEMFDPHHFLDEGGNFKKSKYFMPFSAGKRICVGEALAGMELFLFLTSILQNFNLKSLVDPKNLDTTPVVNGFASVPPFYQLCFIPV
Chain of Cytochrome P450 1A2 (Homo sapiens) (P05177 whole entry, looked up): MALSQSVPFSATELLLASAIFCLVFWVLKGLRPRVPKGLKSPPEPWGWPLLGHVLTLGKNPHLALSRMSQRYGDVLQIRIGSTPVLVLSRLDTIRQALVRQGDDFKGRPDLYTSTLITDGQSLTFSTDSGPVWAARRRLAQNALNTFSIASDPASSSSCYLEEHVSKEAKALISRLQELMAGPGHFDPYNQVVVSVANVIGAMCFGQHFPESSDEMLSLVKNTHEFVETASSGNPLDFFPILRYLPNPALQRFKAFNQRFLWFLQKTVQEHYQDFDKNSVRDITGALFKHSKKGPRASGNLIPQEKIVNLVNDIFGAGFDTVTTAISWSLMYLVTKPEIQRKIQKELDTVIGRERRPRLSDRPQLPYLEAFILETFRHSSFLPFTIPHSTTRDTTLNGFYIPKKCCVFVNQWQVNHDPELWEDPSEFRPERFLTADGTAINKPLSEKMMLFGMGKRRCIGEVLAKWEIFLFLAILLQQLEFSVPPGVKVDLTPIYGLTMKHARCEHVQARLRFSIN

In the case of `CS(=O)(=O)Nc1ccc([N+](=O)[O-])cc1OC1CCCCC1`, the Potency in [1] was 3.98 µM (active); in [2], over 46 µM; in [3] it was over 46 µM; in [5], 0.0501 µM (active); in test [6], 0.0794 µM (active). Also, the Potency entry in test [4], in test [7] and in test [8] was “inactive” in each case.
For `CCCCC#Cc1nc(NC)c2ncn([C@@H]3O[C@@H](CO)[C@H](O)[C@H]3O)c2n1`, the Potency in test [2] is over 46 µM; in test [3] it was over 46 µM; in [11], 0.631 µM (active). Also, the Potency entry in [9], in test [10], in test [12], in [13], in test [7] and in test [8] was “inactive” each time.
On to `COc1ccc(C(OCCN2CCC[C@@H](C(=O)O)C2)(c2ccc(OC)cc2)c2ccc(OC)cc2)cc1`, for which the Potency in [2] and in test [3] was over 46 µM throughout. The Potency result in [9], in [10], in test [4], in [13], in test [7] and in test [8] was “inactive” each time.
Take `O=C(O)CCC/C=C\C[C@@H]1CO[C@H](C(F)(F)F)O[C@@H]1c1ccccc1O`: the Potency in test [2] and in test [3] was over 46 µM in each case. Also, the Potency result in test [9], in [4], in [12], in test [13], in test [7] and in [8] was “inactive” throughout.
Turning to `O=C(NC1CCN(Cc2ccccc2)CC1)c1ccc(I)cc1`, the Potency in [2] and in test [3] was over 46 µM each time. Besides, the Potency result in test [9], in test [10], in [14], in test [12], in test [13] and in [7] was “inactive” in each case. The Potency entry in [8] is “inactive”.
As to `CC[C@]1(O)C[C@@H]2CN(CCc3c([nH]c4ccccc34)[C@](C(=O)OC)(c3cc4c(cc3OC)N(C)[C@H]3[C@](O)(C(=O)OC)[C@@H](C(=O)OC)[C@@]5(CC)C=CCN6CC[C@@]43[C@@H]65)C2)C1`, the Potency in test [2] and in [3] was over 46 µM throughout. For the same molecule, the Potency result in [9], in test [4], in test [12], in test [13], in test [7] and in [8] was “inactive” each time.
In the case of `O=C(Cc1ccccc1)Nc1nc2ccc(Cl)cc2c2nc(-c3ccco3)nn12`, the Potency was over 46 µM in test [2], over 46 µM in test [3], 3.16 µM (active) in test [11] and 1.58 µM (active) in test [6]. Besides, the Potency result in [9], in test [10], in test [4], in test [12], in test [7] and in test [8] was “inactive” throughout.
Consider `CN1CCc2cc3c(cc2[C@@H]1[C@@H]1C(=O)Oc2c1ccc1c2OCO1)OCO3`, for which the Potency was over 46 µM in test [2], over 46 µM in test [3], 1.26 µM (active) in test [14] and 0.02 µM (active) in test [6]. Also, the Potency result in test [9], in [10], in test [4], in test [13], in [7] and in test [8] was “inactive” in each case.
Turning to `Clc1cccc(Nc2nnc(-c3ccccc3)c3ccccc23)c1`, the Potency was 1.26 µM (active) in [1]; over 46 µM in [2]; over 46 µM in [3]; 3.98 µM (active) in [11]; 0.794 µM (active) in [6]. For the same molecule, the Potency result in [4], in test [7] and in [8] was “inactive” in each case.
With `Cc1cc(Cn2cnc3c2C[C@@H](C(=O)O)N(C(=O)C(c2ccccc2)c2ccccc2)C3)ccc1N(C)C`, the results for the Potency in [2], in test [3] and in [6] were over 46 µM, over 46 µM and 1.58 µM (active), respectively. Besides, the Potency result in [9], in [10], in test [12], in test [13], in [7] and in test [8] was “inactive” in each case.

For the origin of these results see PubChem BioAssay (NCATS).
